Source: PubChem BioAssay AID493000 (Johns Hopkins Ion Channel Center, 2010)
The campaign covered roughly 1,900 compounds. About 390 (21%) were called active. The rule behind the calls is not given here. These entries were drawn from the full list.

Assay: carbachol calcium response in non-induced M3R cells, confirmation, counter-screen for RGS4 inhibitor project, cell-based, HEK293 M3R (AID 493000);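 note: RGS4 induction absent so cells express M3R without RGS4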;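 for activity (percent): higher means more calcium signal and flags a non-specific hit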
Settings: carbachol calcium Fluo-4, at 10 µM, submaximal (EC20) carbachol stimulus; hits give high values, buffer wells 0%, carbachol control wells 100%

| Structure (SMILES) | activity (percent) |
| --- | --- |
| CCOC(=O)C1CCN(C(c2cc3cc(C)cc(C)c3[nH]c2=O)c2nnnn2C2CCCCC2)CC1 (stereo not drawn) | inactive |
| Brc1ccc(-c2csc(N/N=C/c3cccnc3)n2)cc1 | inactive |
| COc1ccc(-c2csc(Nc3ccc(O)cc3)n2)cc1 | inactive |
| Cc1ccc(S/C(=N\S(=O)(=O)c2ccc(Cl)cc2)c2ccccc2)cc1 | inactive |
| COc1ccc(/C=C/C(=O)c2ccc(OC)cc2O)cc1 | inactive |
| COc1ccc(C(C[N+](=O)[O-])n2nc(C)cc2C)cc1 (stereo not drawn) | inactive |
| C=CCOc1ccc(/C=C2/C(=O)ON=C2C)cc1OCC | 32.5% (active) |
| Nc1ccccc1SC(C[N+](=O)[O-])c1ccccc1 (stereo not drawn) | inactive |
| CCOc1ccc(/C=N/NC(=O)CSc2ccccn2)cc1O | inactive |
| O=C1Nc2ccc(Br)cc2/C1=N/N=C/C1=C(N2CCOCC2)C(=C\c2ccccc2)/CC1 | 31.5% (active) |
| Cc1ccc(NC(=O)c2c(NC(=O)CCC(=O)O)sc3c2CCCCC3)cc1 | inactive |
| COc1cc2c(cc1O)C(SC)=NC(C)(C)C2 | inactive |
| Cc1nc(-c2ccccc2)sc1C(=O)/C=C/c1ccccc1 | inactive |
| O=C(NCc1ccccc1)c1ccc(S(=O)(=O)Nc2cccc(C(F)(F)F)c2)cc1 | inactive |
| COc1ccc(/C(O)=C2/C(=O)C(=O)N(c3nc(C)c(C)s3)C2c2ccco2)cc1 (stereo not drawn) | inactive |
| CCOC(=O)[C@@H]1[C@H]2COc3ccc(Br)cc3[C@H]2N2C(=O)N(c3ccc(Cl)cc3)C(=O)[C@@]12C | inactive |
| Oc1ccc(-c2[nH]ncc2-c2nc3ccccc3s2)c(O)c1 | inactive |
| Cc1cc(-c2n[nH]c(=S)n2/N=C/C(Br)=C/c2ccccc2)n[nH]1 | inactive |
| O=C(/C=C/Sc1ncn[nH]1)c1ccc(Cl)cc1 | 32.5% (active) |
| Nc1cccc(-c2cc(-c3ccccc3)nc(-c3cccc(N)c3)n2)c1 | inactive |
| COCCCNC(=S)N(CCN(C)C)Cc1cc2cc3c(cc2[nH]c1=O)OCCO3 | inactive |
| COC(=O)Cn1cc(/C=C/[N+](=O)[O-])c2ccccc21 | 38% (active) |
| CC(=O)Nc1ccc(S(=O)(=O)Nc2nc(-c3ccc(C(C)(C)C)cc3)cs2)cc1 | 51% (active) |
